Results taken from the supplement of paper PMC12632987.

T1: USP38, Q8NB14
T1 chain: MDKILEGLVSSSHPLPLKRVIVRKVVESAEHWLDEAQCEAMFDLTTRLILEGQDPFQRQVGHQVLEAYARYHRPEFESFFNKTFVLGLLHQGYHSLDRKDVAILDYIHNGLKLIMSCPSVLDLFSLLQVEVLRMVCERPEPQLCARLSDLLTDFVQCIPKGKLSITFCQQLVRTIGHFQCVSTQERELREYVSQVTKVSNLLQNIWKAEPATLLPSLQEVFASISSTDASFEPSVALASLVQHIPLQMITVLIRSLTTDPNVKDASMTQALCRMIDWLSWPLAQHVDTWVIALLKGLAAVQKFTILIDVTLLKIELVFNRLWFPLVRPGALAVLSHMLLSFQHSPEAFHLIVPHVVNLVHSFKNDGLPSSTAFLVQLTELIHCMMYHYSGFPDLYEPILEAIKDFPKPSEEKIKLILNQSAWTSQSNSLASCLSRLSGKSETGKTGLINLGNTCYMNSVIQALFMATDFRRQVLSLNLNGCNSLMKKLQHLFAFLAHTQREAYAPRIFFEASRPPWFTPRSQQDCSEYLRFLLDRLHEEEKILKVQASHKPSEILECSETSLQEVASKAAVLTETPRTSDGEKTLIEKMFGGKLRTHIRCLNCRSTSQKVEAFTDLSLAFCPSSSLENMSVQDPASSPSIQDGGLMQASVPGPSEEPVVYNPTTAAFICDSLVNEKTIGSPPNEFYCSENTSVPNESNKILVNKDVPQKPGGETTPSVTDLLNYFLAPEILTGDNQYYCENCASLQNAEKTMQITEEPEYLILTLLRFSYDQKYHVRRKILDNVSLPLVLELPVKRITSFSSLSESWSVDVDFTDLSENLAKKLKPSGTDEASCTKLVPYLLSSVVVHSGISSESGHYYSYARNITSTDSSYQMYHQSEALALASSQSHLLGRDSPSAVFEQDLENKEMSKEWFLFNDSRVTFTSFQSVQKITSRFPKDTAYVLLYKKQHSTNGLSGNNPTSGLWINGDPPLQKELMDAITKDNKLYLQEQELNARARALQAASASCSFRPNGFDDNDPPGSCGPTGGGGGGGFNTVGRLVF

B1: usp_38_diff_out_24_27_500 (protein)
chain: EKEKEEKIKKVKELFEEIEKLVKESRTADIAGRIRISSEVDELFEEIRKIAKELGNEEALKLIDKAKAQAFAIISGDENWEEHLKELKKLFEEILKEFEK
B2: usp_38_diff_out_24_27_501 (protein)
chain: SAEHEKKLEKAKELLKKILELAEKAQTGDIATRIKASSEIDELFEELKKIAEEENNEELLKLLTELKTKVYAVLSGHPNAEEHLKEAKKLAEKFLEELKK
B3: usp_38_diff_out_24_27_505 (protein)
chain: SEELEKALEKALKLLEDIAEDLKEAQKKGPTALFVVKRKHVDEIDKLREELEKLGPELAREVTTILLAFLNRSAADPEKREEYLKEAKEKIKEAFEKHKK
B4: usp_38_diff_out_24_27_502 (protein)
chain: EEEKKKKLEEIKKLLEEILALLKASQTGDIATRIKASSEIDELFEKIEKILKELGNEEGLELLTELKTQAYAVLSRSPDWQEHLAKAKELAEKIIKLAKK
B5: usp_38_diff_out_24_27_499 (protein)
chain: EEEKQKLLKELLKKFEEILKLSEKAVGADLATRIKLSSEIDEKLEEARKLAKELGDEEIEELVTKVEIAANIVLSGSEEAEEALKEIKKLVEELKKKIEE
B6: usp_38_diff_out_2_113_468 (protein)
chain: DPEQKKEEAQLYKDIILEGADKLLELAKKGMLTPDRTKVMLGGIVHAAREAYELDPSVKPVIEEVIEKLEEIKELVKDKNPEIAKEIEEAIEELKKILEE
B7: usp_38_diff_out_24_27_503 (protein)
chain: EEERKEKIERLKKLLEEILKLLEESRTGDISVRIRASSEIDELAEEIRKILEELGNEEGLELLTEFETQVYAVLSRSPNWEEHFEKAKELAEKILELAKK
B8: usp_38_diff_out_2_113_463 (protein)
chain: SEEERRERAEDLARIILEGSEYLLEKAKRGTLSGETMITMIGGIVHAAEEAFRLDPSVAPVIKRAIEKLKEIAELYKDKNPEVYEAIKEAIERLEKLLAE
B9: usp_38_diff_out_2_113_461 (protein)
chain: SEEERKERAEDLKEIITEGSDYLLEKAKKGTLSGDTMIVMIGGIVHAAKEAFALDPSVKPTIEEAIKKLEEIKELYKDRNPEVAKAIEDAIKELKALLAK
B10: usp_38_diff_out_2_113_465 (protein)
chain: EEEERARLTQLYVDTILEGSDQLLRRAKRGTLSSTTMITMIGGIVEAAREAFRLDPSVKPVLEEVAKKLAEIAEIYADKDAETAAAVKAAIAEINALIEA
B11: usp_38_diff_out_2_113_460 (protein)
chain: DEEERKELAELYKKTILEGAEKLLKRTKKGTLSTATQIAMLGGIVHAAKEAAKLDPSVKPVLEEVIKKLKEIAELVKDKNPELYAATQKAIEEIEKILKE
B12: usp_38_diff_out_2_113_470 (protein)
chain: DPEERKKEAELYKKIILEGAEQLLRLAKKGRLTPDRTRVMLGGIVEAARRAYELDPSVKPVIEEVIKKLEEVEKLVKDKNPEVAAAIKEAIKELKKILKE
B13: usp_38_diff_out_24_27_504 (protein)
chain: SEEHEKKLEELKKLLEEILKLLEESKTGDISVRIKASSEIDELFKEIEKILKELGNEEGLKLLKEFKTQAYAVLSRSPDWEEHLKKAKELAKKILELVEK
B14: usp_38_diff_out_2_113_464 (protein)
chain: DPEERQRLALLLRDTVVSGADYLLEKAKKGTLSSDTIITMIGGITHAARELAALDPSAKPALEEVAKKLKEIAEIYKDKDEEVKKAVEEAIKEIEALIKA
B15: usp_38_diff_out_2_113_467 (protein)
chain: DPEERREEAELYRDIILEGADKLLRLAERGMLTPDRTRVMLGGIVHAAREAMELDPSTRPTIEEVIEKLERVRKLVEGKNPEIAKEVERAIEELKEILKE
B16: usp_38_diff_out_2_113_466 (protein)
chain: DPEERAEEAALYRDIILEGAELLLRKAKKGMLTPDRTRVMLGGIVHAAEVAYELDPSVAPDIERVIEKLEEVRELVKDKNPEVAAEIEKAIEELKAILER

Target: T1, USP38, Q8NB14
Test: median log2 fold change of GCK-ALFA target abundance (FLAG IP / Myc IP barcode read proportion) (log2 ratio); each designed protein is fused to an ALFA-tag nanobody in HEK293 cells to bring the named protein to FLAG-tagged glucokinase (GCK); Myc marks an untargeted standard; higher = target protein stabilised (more abundant)
Conditions: target protein: 3xFLAG-MCP-GCK-ALFA reporter; HEK293 landing pad (RPLP)
Summary of the method: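 An ALFA-nanobody-fused binder library was recombined into HEK293 landing-pad cells and induced with 2 μg mL^−1 doxycycline. Cells were transfected with a plasmid expressing a FLAG-tagged target and a Myc-tagged standard. After 48 h, lysates underwent anti-FLAG and anti-Myc immunoprecipitation, and circular RNA barcodes were reverse transcribed, amplified and sequenced. Target abundance is the per-binder median log2 ratio of FLAG to Myc barcode read proportions. Barcodes needed ≥10^−7 proportion in both replicates, binders ≥3 barcodes per replicate, and a 10^−6 pseudocount was added; the two replicates were pooled.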

Binder | median log2 fold change
B1 | 0.364
B2 | 0.157
B3 | 0.427
B4 | 0.548
B5 | 0.204
B6 | 0.211
B7 | -0.574
B8 | -0.229
B9 | -0.00144
B10 | 0.0889
B11 | 0.123
B12 | 0.141
B13 | 0.3
B14 | 0.0135
B15 | 0.0135
B16 | -0.156
